# Source: PubChem BioAssay (National Center for Advancing Translational Sciences (NCATS))
# In the library only some 8.2% were active in any assay of this set; here they are far more common.
# KB-3-1 cytotox – kills parental KB-3-1 adenocarcinoma cells | Potency, µM (series often up to 46.1 µM), most hits filed as cytotoxic | 400,000 tested, 1.4% active | KB-3-1 viability, CellTiter-Glo ATP luminescence, 72 h; note: % is set by controls: 0 for no effect and ±100 for the full control effect; nearly all actives have a fitted effect of over 60% in size
#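 Parental KB-3-1 adenocarcinoma cells in phenol-red-free DMEM with 10% FBS were pin-treated with compounds at several concentrations, incubated 72 h at 37 °C, and viability read by CellTiter-Glo luminescence; concentration-effect curves were fitted after normalization.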
# SW480 rerep – DNA re-replication induction in SW480 cells; 340,000 tested, 1.8% active; SW480 DNA re-replication, Hoechst DNA content imaging, 48 h; Potency, µM (series often up to 46.1 µM), for inactives: top-dose re-replication activation, hits mostly activators; note: % of control where 0% means no effect; nearly all actives have a fitted effect of over 55% in size
#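 Image-based read-out: total Hoechst fluorescence of nuclei (405 nm excitation, 500-530 nm emission), with hits raising the fraction of high-intensity nuclei. SW480 colon cells incubated 48 hr with compounds at 37 C.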
# MCF10A rereplic – induces DNA re-replication in MCF 10a normal breast cells; MCF 10A DNA re-replication, Hoechst nuclear intensity, 48 h; Potency, µM (highest dose often 46.1 µM), inactives show top-dose activity, positive = re-replication, actives largely listed as activators; 350,000 tested, 2.9% active; AID 624296; note: % of control where 0% means no effect; nearly all actives have a fitted effect of over 50% in size
# KB-V1 cytotox – KB-V1 MDR subline cytotoxicity; KB-V1 MDR cells viability, CellTiter-Glo, 72 h; Potency, µM (highest dose often 46.1 µM), usual class: cytotoxic; 400,000 tested, 3.4% active; AID 1347076; note: % is set by controls: 0 for no effect and ±100 for the full control effect; nearly all actives have a fitted effect of over 60% in size
#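 In this primary screen, KB-V1 cells overexpressing P-gp are incubated with library compounds (lowest to highest concentration) for 72 h at 37 degrees C before a luminescent ATP viability read.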
# ELG1 repair inh – blocks ELG1-dependent DNA repair in HEK293T cells; HEK293T ELG1-luciferase reporter, luminescence, 16 h; DNA damage induced by 5-fluorouridine; Potency, µM (top dose mostly 46.1 µM), for inactives: at the highest dose activity change, negative = inhibition, hits mostly inhibitors; 330,000 tested, 2.3% active; note: % is set by controls: 0 for no effect and ±100 for the full control effect; nearly all actives have a fitted effect of over 55% in size
#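 Cells (2,000 per well) received 5-fluorouridine plus test compound or DMSO and were incubated 16 hr at 37 °C, 5% CO2. Luciferase activity was read by luminescence 30 min after ONE-Glo addition; signal suppression marked inhibition of damage-induced ELG1 function.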
# The depositor's hits bear a star; i = inactive; ? = inconclusive; / = no result shown; ! = not confirmed by another sample; [ ] = remark or other dose. Calls come from the whole dose curve; as a rule, active = well fitted curve in the direction sought with a large enough effect; inconclusive = small, poorly fitted or top-dose-only effect, or another doubt; inactive = no such curve, though single readings can be large; an effect the other way counts as inactive or inconclusive. Potency is the fitted concentration of half-maximal effect.
SMILES,KB-3-1 cytotox,SW480 rerep,MCF10A rereplic,KB-V1 cytotox,ELG1 repair inh
Cc1ccc(S(=O)(=O)c2cccc(S(=O)(=O)N3CCCC3)c2)cc1S(=O)(=O)N1CCCC1,21µM*,-1%,13%,2.6µM*,?
COc1cccc(NS(=O)(=O)c2cc(-c3cnc(C4CC4)o3)ccc2C)c1,4.1µM*,/,/,7.3µM*,/
O=C1COc2ccccc2C(c2nc3ccccc3[nH]2)N1Cc1ccccc1 (centres undefined),i,/,/,i,/
Cc1cc(Br)cc2c(C(=O)NCC3CCCO3)cc(-c3cccs3)nc12 (centres undefined),/,?,15µM*,/,?
N#CC1=C(N)C(C#N)(C#N)C(c2cccnc2)C2CC(c3ccccc3)CC=C12 (centres undefined),i,11%,?,?,?
O=C1CCN2C=Nc3cccc4ccc1c2c34,?,20%,13%,12µM*,?
CN(C)S(=O)(=O)c1cccc(C(=O)Nc2ccc(N3CCOCC3)cc2)c1,i,?,15%,i,19%
Cc1ccc(Cl)cc1NC(=O)c1cc(S(=O)(=O)N2CCOCC2)cn1C,i,0%,15%,i,-4%
CC1(C)CC(=O)C(C=Nc2ccc(N)cc2)=C(O)C1,i,?,0.65µM*,i,-12%
Cc1cccc(N2CCN(C(=O)C3CCN(S(=O)(=O)c4ccc5c(c4)oc(=O)n5C)CC3)CC2)c1C,i,/,/,i,/
Cc1ccc2c(c1)Oc1ccc(NC(=O)CCl)cc1C(=O)N2,5.8µM*,2.3µM*,5.8µM*,9.2µM*,?
CCOc1cc(C)c(Cl)cc1S(=O)(=O)n1cnc2ccccc21,i,-18%,328%[0.0737 µM],i,0%
C#CCN1C(=O)C(O)(CC(=O)c2ccc(OC)c(OC)c2)c2ccccc21 (centres undefined),?,?,?,18µM*,-11%
Cc1ccc(Sc2ccc([N+](=O)[O-])cc2[N+](=O)[O-])nc1,?,?,?,i,15%
O=C(COc1ccccc1Br)NC(=O)NC1CCCC1,i,15µM*,-15%,i,?
CC1(C)Cc2c(c(N3CCOCC3)nc3sc(C(=O)Nc4ccc(Cl)cc4)c(N)c23)CO1,16µM*!,20%,?,?,0.92µM*
CCOC(=O)c1sc2nc(N3CCOCC3)c3c(c2c1N)CCCC3,i,1%,0%,i,-22%
COc1ccccc1/C=C/C=N/N1CCN(Cc2ccc(Cl)cc2)CC1,i,2%,?,i,5%
COc1ccc(S(=O)(=O)N(C(=O)c2ccco2)c2cc3sc(=O)oc3c3ccccc23)cc1,?,?,18µM*,i,?
CC(C)(C)c1cc(N2CCOCC2)n2ncc(-c3ccc(Cl)cc3)c2n1,i,16%,?,i,?
O=C(Nc1ccccc1)c1cnc(N2CCCCC2)c2ccccc12,i,/,/,i,/
COc1ccc(NC(=O)C2CCCN2S(=O)(=O)c2ccc(Cl)cc2)cc1 (centres undefined),i,-6%,-4%,i,7%
O=C(COc1ccccc1C(=O)Nc1ccccc1)Nc1cccc(Br)c1,i,/,/,i,/
Cc1ccccc1NC1=C/C(=N\S(=O)(=O)c2ccc(C(=O)O)cc2)c2ccccc2C1=O,?,?,2.1µM*,?,12µM*
Cc1nc2ccccn2c1C(=O)N/N=C/c1cc(C)n(-c2ccc(Cl)cc2)c1C,i,1%,3%,i,?
SMILES,KB-3-1 cytotox,SW480 rerep,MCF10A rereplic,KB-V1 cytotox,ELG1 repair inh
COc1cc(/C=N/Nc2ccc(C(F)(F)F)cn2)cc(OC)c1O,?,12µM*,23%,i,-5%
Cc1cc(C(=O)NNc2ccc(Cl)cc2)no1,?,11%,7.3µM*,i,?
COc1ccc(-c2cc(C(F)(F)F)n3nc(C(=O)NCCN4CCOCC4)cc3n2)cc1,i,-5%,-7%,i,-1%
C/C(N)=C(/C#N)C(=O)CSc1nc2ccccc2c(=O)n1-c1ccccc1C,i,15%,23%,i,-16%
CC(C)(C)c1ccc(OCCC(=O)Nc2cccc(S(=O)(=O)N3CCCCC3)c2)cc1,?,16%,7%,21µM*,-3%
C=CCNC(=O)c1oc2ccc(S(=O)(=O)N3CCC4(CC3)OCCO4)cc2c1C,i,4%,-1%,i,?
COc1ccc(Oc2c(C=O)c3ccccc3n2C)cc1,i,14%,7%,i,-11%
Cc1ccc(S(=O)(=O)Nc2ccc(O)c3ccccc23)c(C)c1,i,1%,21µM*,i,16µM*
COc1ccc(S(=O)(=O)Nc2cc(C)c(O)c(S(=O)(=O)c3ccccc3)c2)cc1,i,1%,-1%,16µM*,7%
COc1ccccc1NC(=O)N1CCC(C(=O)c2ccc(F)cc2)CC1,i,-7%,26%,21µM*,?
Cc1ccccc1NC(=O)Cc1nc(-c2c[nH]c(C(=O)N3CCCC3)c2)cs1,i,-21%,29%,i,16µM*
Cc1cc(NCCN2CCOCC2)n2nc(C)c(-c3ccccc3)c2n1,i,-8%,-1%,i,3%
Cc1csc(NC(=O)CSc2nnc(-c3ccccc3)o2)n1,i,-4%,?,?,?
COC(=O)[C@@]12C[C@@H](CC(=O)NCc3cccc4ccccc34)C(=O)N(Cc3ccccc3)C1=CCC(C)(C)C2,?,/,/,21µM*,/
CCOC(=O)c1sc(N/N=C/c2cc(Br)c(O)c(OC)c2)nc1C,i,17%,?,?,?
Nc1ncnc2c1ncn2[C@@H]1O[C@H](CO)[C@@H](O)[C@H]1O,i,8%,-4%,i,15%
C[C@H](CO)N1C[C@H](C)[C@@H](CN(C)C(=O)Nc2ccc(C(F)(F)F)cc2)Oc2ccc(NS(=O)(=O)c3ccccc3)cc2C1=O,i,-4%,-6%,i,-1%
Cc1nn(C)c(C)c1CNC(=O)c1nn2c(c1Cl)NC(c1cccs1)CC2C(F)(F)F (centres undefined),?,-3%,-3%,9.2µM*,?
CCc1ccc(-c2nc(CN3CCC(C(=O)NCCN(CC)c4ccccc4)CC3)c(C)o2)cc1,i,?,?,4.6µM*,21µM*
CC(O)c1nc2ccccc2n1C/C=C/c1ccccc1 (centres undefined),i,0%,-6%,15µM*,13%
CSc1ccccc1NC(=O)Nc1cccc(Cl)c1Cl,i,6%,23µM*,?,?
CCc1ccccc1NC(=O)Nc1cc(C(=O)NCc2ccc(C)cc2)ccc1N1CCCC1,i,/,/,i,/
CC(=O)Nc1ccc2nc(NC(=O)c3ccc([N+](=O)[O-])o3)sc2c1,9.2µM*,3.3µM*,0.65µM*,16µM*,21µM*
